From ChEMBL document CHEMBL2218924, “A broad activity screen in support of a chemogenomic map for kinase signalling research and drug discovery” (Biochem J, 2013) come the findings set out here.

In test [1] the target is T1, Serine/threonine-protein kinase TBK1 (Homo sapiens) (UniProt Q9UHD2).
T1 sequence (whole entry): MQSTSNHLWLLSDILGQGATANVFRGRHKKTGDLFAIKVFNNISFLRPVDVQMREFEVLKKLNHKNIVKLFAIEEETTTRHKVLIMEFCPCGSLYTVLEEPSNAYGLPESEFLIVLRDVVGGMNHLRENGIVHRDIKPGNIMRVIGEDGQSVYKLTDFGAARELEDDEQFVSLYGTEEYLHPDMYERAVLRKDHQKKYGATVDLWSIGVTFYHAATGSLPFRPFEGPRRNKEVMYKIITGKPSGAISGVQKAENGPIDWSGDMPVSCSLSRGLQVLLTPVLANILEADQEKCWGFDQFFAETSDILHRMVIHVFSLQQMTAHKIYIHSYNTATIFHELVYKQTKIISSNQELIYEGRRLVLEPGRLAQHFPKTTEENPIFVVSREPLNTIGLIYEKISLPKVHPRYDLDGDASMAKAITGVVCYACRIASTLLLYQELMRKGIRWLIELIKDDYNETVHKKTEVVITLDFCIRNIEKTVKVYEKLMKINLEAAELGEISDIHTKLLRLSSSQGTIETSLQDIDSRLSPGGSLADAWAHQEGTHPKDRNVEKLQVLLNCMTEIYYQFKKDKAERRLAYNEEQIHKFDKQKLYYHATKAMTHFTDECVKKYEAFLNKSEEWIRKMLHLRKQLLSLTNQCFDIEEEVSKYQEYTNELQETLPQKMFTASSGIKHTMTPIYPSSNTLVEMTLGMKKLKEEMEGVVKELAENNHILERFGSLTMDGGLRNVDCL
Conditions: at 1 µM.

Test [2] deals with T1, Serine/threonine-protein kinase TBK1 (Homo sapiens). The following applies: at 10 µM.
The target in test [3] is T2, TGF-beta receptor type-1 (Homo sapiens) (UniProt P36897).
T2 sequence (whole entry): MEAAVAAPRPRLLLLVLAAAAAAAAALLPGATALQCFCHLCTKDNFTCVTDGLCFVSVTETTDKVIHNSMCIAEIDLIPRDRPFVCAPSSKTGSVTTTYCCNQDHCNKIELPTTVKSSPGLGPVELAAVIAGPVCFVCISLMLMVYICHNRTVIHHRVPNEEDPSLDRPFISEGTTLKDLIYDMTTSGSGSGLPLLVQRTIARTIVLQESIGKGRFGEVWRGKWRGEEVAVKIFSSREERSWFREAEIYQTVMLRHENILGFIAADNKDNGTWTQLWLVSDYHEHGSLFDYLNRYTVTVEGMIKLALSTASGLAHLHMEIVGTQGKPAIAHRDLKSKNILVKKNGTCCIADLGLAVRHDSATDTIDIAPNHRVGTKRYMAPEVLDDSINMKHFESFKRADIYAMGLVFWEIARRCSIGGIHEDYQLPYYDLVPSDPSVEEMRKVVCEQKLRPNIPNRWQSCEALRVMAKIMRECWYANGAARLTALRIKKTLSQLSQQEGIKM
The following applies: at 1 µM.

Test [4] addresses T2, TGF-beta receptor type-1 (Homo sapiens). The following applies: at 10 µM.
Test [5] deals with T3, Inhibitor of nuclear factor kappa-B kinase subunit alpha (Homo sapiens) (UniProt O15111).
T3 sequence (whole entry): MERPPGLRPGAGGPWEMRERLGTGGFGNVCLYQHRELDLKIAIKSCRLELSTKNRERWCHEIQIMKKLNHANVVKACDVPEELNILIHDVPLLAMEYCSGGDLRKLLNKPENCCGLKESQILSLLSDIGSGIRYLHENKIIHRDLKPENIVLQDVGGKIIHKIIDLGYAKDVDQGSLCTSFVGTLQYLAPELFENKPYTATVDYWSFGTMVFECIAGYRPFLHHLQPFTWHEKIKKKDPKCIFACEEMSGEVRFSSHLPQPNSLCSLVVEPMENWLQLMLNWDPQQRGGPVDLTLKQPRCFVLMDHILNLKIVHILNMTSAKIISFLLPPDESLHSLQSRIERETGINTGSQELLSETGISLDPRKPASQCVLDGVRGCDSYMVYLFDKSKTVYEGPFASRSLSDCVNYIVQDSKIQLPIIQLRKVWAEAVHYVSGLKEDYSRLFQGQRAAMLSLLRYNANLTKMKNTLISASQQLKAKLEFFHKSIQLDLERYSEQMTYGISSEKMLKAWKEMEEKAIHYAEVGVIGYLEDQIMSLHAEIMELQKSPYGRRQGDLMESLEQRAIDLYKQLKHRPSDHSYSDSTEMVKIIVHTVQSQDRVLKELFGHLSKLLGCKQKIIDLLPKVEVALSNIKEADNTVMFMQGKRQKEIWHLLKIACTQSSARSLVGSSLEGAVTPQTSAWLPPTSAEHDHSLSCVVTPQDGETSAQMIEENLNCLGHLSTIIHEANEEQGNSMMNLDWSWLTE
The following applies: at 1 µM.

In test [6] the target is T3, Inhibitor of nuclear factor kappa-B kinase subunit alpha (Homo sapiens). The following applies: at 10 µM.
The target of test [7] is T4, Inhibitor of nuclear factor kappa-B kinase subunit beta (Homo sapiens) (UniProt O14920).
T4 sequence (whole entry): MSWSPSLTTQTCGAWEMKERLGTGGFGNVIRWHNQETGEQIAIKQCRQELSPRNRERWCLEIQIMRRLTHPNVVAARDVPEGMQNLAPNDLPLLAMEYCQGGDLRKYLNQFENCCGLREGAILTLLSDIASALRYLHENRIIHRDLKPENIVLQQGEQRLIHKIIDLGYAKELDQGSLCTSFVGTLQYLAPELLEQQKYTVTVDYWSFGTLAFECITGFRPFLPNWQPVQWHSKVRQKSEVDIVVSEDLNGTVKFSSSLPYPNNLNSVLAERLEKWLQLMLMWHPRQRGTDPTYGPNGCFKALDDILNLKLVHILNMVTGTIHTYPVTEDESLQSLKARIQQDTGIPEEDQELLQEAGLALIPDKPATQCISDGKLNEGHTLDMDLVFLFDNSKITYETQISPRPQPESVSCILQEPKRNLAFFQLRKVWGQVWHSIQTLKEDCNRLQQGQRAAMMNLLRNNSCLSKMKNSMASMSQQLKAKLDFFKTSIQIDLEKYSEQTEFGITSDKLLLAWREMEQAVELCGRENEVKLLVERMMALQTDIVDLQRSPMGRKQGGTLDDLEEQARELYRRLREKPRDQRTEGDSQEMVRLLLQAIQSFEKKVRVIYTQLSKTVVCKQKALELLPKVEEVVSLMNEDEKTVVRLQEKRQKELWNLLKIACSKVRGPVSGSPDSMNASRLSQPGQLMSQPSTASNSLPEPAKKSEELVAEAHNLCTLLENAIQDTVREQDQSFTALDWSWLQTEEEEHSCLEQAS
The following applies: at 1 µM.

In test [8] the target is T4, Inhibitor of nuclear factor kappa-B kinase subunit beta (Homo sapiens). Conditions: at 10 µM.
Test [9] deals with Insulin receptor (Homo sapiens) (UniProt P06213). The following applies: at 1 µM.
Insulin receptor (Homo sapiens), sequence (P06213 28-758 limits assumed): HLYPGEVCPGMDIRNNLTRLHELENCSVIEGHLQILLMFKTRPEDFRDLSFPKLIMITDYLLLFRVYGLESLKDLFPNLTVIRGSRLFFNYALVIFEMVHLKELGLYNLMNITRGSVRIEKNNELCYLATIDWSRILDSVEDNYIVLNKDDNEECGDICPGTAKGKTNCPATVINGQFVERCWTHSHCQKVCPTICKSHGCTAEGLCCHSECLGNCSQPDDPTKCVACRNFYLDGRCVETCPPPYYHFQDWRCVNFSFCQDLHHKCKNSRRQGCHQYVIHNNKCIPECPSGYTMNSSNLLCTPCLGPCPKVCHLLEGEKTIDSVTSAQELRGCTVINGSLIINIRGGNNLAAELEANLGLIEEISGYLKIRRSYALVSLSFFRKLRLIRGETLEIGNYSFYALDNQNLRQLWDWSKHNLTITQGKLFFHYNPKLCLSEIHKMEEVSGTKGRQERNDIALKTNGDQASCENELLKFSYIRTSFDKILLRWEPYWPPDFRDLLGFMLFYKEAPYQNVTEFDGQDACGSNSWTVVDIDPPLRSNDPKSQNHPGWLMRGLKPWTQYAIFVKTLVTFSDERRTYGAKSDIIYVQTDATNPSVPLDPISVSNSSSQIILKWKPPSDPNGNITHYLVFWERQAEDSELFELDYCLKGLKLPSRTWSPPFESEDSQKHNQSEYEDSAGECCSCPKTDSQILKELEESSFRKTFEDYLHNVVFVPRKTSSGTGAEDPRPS
Insulin receptor (Homo sapiens), sequence (P06213 763-1382 limits assumed): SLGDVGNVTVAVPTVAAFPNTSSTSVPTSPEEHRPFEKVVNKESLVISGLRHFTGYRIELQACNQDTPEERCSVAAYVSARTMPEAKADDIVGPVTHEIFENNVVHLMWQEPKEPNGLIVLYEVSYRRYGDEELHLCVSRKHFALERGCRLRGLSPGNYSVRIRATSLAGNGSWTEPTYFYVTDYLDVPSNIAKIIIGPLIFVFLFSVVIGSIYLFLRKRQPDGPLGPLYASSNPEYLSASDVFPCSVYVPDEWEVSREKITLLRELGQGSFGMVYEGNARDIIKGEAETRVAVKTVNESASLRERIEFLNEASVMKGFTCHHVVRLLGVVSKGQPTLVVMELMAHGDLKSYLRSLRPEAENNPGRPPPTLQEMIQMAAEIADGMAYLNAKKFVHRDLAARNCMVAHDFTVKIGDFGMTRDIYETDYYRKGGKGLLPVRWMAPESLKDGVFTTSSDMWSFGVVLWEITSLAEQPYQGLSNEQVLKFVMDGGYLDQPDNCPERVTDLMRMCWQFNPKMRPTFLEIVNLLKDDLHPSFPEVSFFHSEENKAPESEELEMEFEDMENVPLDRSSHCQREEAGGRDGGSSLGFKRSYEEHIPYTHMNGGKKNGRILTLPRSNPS

With `O=C(O)/C=C/c1cc(Br)c(Br)c(Br)c1Br`, the residual activity in test [1] was 69%; in test [2], 58%; in test [3], 101%; in [4], 97%; in test [5] it was 98%; in [6] it was 35%. Further, the residual activity was 105% in test [7], 65% in [8] and 144% in [9].
